# Assays:
# Assay in all cases: PBM binding z-score (relative to random genomic background probes); higher = stronger binding; sequences stand for … in GC…GCGATTGACAGCGTAGAATGAAGG
# [1] = system: FXR:RXRa (NR concentration 270 nM, RXRa partner concentration 90 nM)
# Summary of the method: (§1)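 Each nuclear receptor dimer, without ligand, was incubated for 1 h on custom Agilent 4×180K protein-binding microarrays. Binding was detected with antibodies against each partner (one per run), and scanned fluorescence was regression-normalized. The binding z-scores are referenced to random human genomic background probes.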
# [2] = system: LXRa:RXRa (NR concentration 270 nM, RXRa partner concentration 90 nM)
# Summary of the method: as §1
# [3] = system: LXRa homodimer (NR concentration 270 nM)
# Summary of the method: as §1
# [4] = system: LXRb:RXRa (NR concentration 270 nM, RXRa partner concentration 90 nM)
# Summary of the method: as §1
# [5] = system: LXRb homodimer (NR concentration 270 nM)
# Summary of the method: as §1
# [6] = system: PPARa:RXRa (NR concentration 270 nM, RXRa partner concentration 90 nM)
# Summary of the method: as §1
# [7] = system: PPARg:RXRa (NR concentration 180 nM, RXRa partner concentration 90 nM)
# Summary of the method: as §1
# [8] = system: PPARg:RXRa 270nM:90nM, anti-RXR (NR concentration 270 nM, RXRa partner concentration 90 nM)
# Summary of the method: as §1
# [9] = system: PPARg:RXRa 30nM:10nM, anti-RXR (NR concentration 30 nM, RXRa partner concentration 10 nM)
# Summary of the method: as §1
# [10] = system: PPARg:RXRa 90nM:30nM, anti-RXR (NR concentration 90 nM, RXRa partner concentration 30 nM)
# Summary of the method: as §1
# [11] = system: PPARg:RXRa DBDmut IVT, anti-RXR (DBD mutation: RXRa K156A/R161A, NR concentration 270 nM, RXRa partner concentration 90 nM)
# Summary of the method: as §1
# [12] = system: PPARg:RXRa IVT, anti-PPARg (NR concentration 270 nM, RXRa partner concentration 90 nM)
# Summary of the method: as §1
# [13] = system: PPARg DBDmut:RXRa IVT, anti-PPARg (DBD mutation: PPARg1 K132A/R137A, NR concentration 270 nM, RXRa partner concentration 90 nM)
# Summary of the method: as §1
# [14] = system: PPARg DBDmut IVT, anti-PPARg (DBD mutation: PPARg1 K132A/R137A, NR concentration 270 nM)
# Summary of the method: as §1
# [15] = system: PPARg homodimer (NR concentration 180 nM)
# Summary of the method: as §1
# [16] = system: PXR:RXRa (NR concentration 270 nM, RXRa partner concentration 90 nM)
# Summary of the method: as §1
# [17] = system: PXR homodimer (NR concentration 270 nM)
# Summary of the method: as §1
# [18] = system: RARa:RXR (NR concentration 270 nM, RXRa partner concentration 90 nM)
# Summary of the method: as §1
# [19] = system: RARa homodimer (NR concentration 270 nM)
# Summary of the method: as §1
# [20] = system: RARb:RXRa (NR concentration 270 nM, RXRa partner concentration 90 nM)
# Summary of the method: as §1
Sequence,PBM binding z-score [1],PBM binding z-score [2],PBM binding z-score [3],PBM binding z-score [4],PBM binding z-score [5],PBM binding z-score [6],PBM binding z-score [7],PBM binding z-score [8],PBM binding z-score [9],PBM binding z-score [10],PBM binding z-score [11],PBM binding z-score [12],PBM binding z-score [13],PBM binding z-score [14],PBM binding z-score [15],PBM binding z-score [16],PBM binding z-score [17],PBM binding z-score [18],PBM binding z-score [19],PBM binding z-score [20]
ACAGACAGGTGAGTGAAAGTAACTCAGCTGGACG,0.0251,0.239,-0.514,-0.461,-0.641,-0.0542,0.742,-0.29,-0.67,-0.542,0.546,0.438,-0.222,0.175,-1.05,-0.413,-0.648,0.2,-0.554,0.304
CCTGTTAGTTGACCATAAGGGCAACCGAAGCTCG,0.874,0.297,0.378,0.396,0.499,0.707,0.162,0.397,0.0716,0.159,0.268,0.863,0.531,0.804,1.39,0.426,0.794,0.804,1.03,1.74
AGAATGAGGTTATTAAGATCCGGGAATTGCGGTC,1.33,2.41,-0.0229,1.24,-0.217,2.49,1.06,1.15,0.0449,0.869,2.93,2.17,0.655,0.352,1.11,0.959,0.153,1.28,-0.0311,1.48
ATCTCTAGGTAACCAAGTTCAGTGAGTGCCGAAC,0.417,0.863,0.949,0.855,0.746,1.04,0.34,0.67,-0.0594,0.338,3.88,2.77,0.349,0.828,0.761,2.12,3.09,0.548,0.845,1.21
TCTAGTTGGTCAAAGTTCACACACTCGAAATGCG,3.96,4.54,4.63,3.66,1.36,5.5,9.83,9.2,8.79,9.75,2.57,4.89,1.12,1.12,3.54,5.09,4.01,5.1,2.77,3.83
ATATGTAGGTTACATCCGGGTCAGTCAGGCTATG,1.08,2.95,0.519,1.74,0.572,3.66,5.53,4.69,2.14,3.86,7.52,7.34,2.22,1.82,1.39,2.01,0.364,2.42,0.784,1.96
CAAACTAGGTAACGAAAGGTCAAAGTCGAATGAC,4.96,7.4,6.74,6.41,2.26,5.8,6.82,6.42,3.66,5.76,7.04,6.76,1.27,1.33,3.34,5.5,1.94,5.55,2.01,4.38
TCTAACAGGCCAGAGGGTCACTCAAGAGGTACGG,1.24,1.31,-0.315,1.47,-0.439,2.54,1.41,2.62,3.2,2.71,1.73,0.466,-0.318,-0.0122,1.11,1.86,-0.0848,2.6,-0.0287,2.27
GCGACTGGGGCAAAGCATGTTACCATAAGGTTGG,-0.69,-0.602,-0.362,-0.192,-1.06,0.898,1.61,2.22,0.294,1.58,4.73,3.23,-0.245,-0.674,0.0632,-0.48,-0.713,-0.255,-1.06,0.551
GCGAGTTGGTCAGTAAAAGGTCACACACCGGTCG,3.43,4.42,4.78,4.07,0.343,4.36,3,4.71,2.22,4.23,0.617,2.26,0.948,-0.184,4.06,5.14,1.31,5.93,2.5,4.33
CTGACTGGGGCAAAGGTTACCATACTCAGTACGA,1.83,1.87,-0.166,3.05,-0.352,6.09,11.3,9.42,9.13,10.2,6.27,6.51,0.767,0.374,1.19,2.61,0.266,4.17,0.228,2.67
TCATATAGGTAATACATGTGAAAGTCGGCATCTA,0.838,1.1,0.394,0.937,0.272,1.43,1.42,2.35,3.69,3.13,3.84,2.56,1.65,1.42,0.451,0.682,0.0389,1.03,0.882,0.439
TATATTAGTTGAAGGGCAACCGACGAGTCCGTTT,0.481,0.797,0.861,0.474,1.01,0.509,0.844,1.23,0.993,1.22,0.182,0.973,1.48,1.13,1.26,0.629,0.738,0.321,1.47,1.68
ATCGAAAGGTCGAAGTGAGTATAGAGAAAGGGAA,3.94,3.53,0.221,2.69,0.919,4.23,2.38,3.01,1.33,2.56,0.215,1.01,1.1,1.1,1.21,2.16,0.245,2.76,1.12,3.55
